# Most compounds without a hit are left out; they make up all but 11% or so of the library.
# BAZ2B block: qHTS Assay for Inhibitors of BAZ2B; Bromodomain adjacent to zinc finger domain protein 2B (Homo sapiens), Q9UIF8; 4.4% of 360,000 active; AlphaScreen BAZ2B-H3K14Ac peptide displacement; Potency, µM (top dose mostly 114 µM), usual class: inhibitors; further: nearly all actives have a fitted effect of over 60% in size
#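 AlphaScreen luminescence quantifies BAZ2B engagement of H3K14Ac peptide; the protein and biotinylated peptide are both at 50 nM final, buffer PBS pH 7.4 with 0.01% Tween-20, all steps at room temperature.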
# L3MBTL1 inh: qHTS Assay for the Inhibitors of L3MBTL1 | Potency, µM (doses to about 57.1 µM), hits mostly inhibitors | 0.66% of 230,000 active | AID 485360, 2010 | Lethal(3)malignant brain tumor-like protein 1 (Homo sapiens), Q9Y468 | AlphaScreen L3MBTL1–H3K9me1 peptide binding; further: nearly all actives have a fitted effect of over 60% in size
#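 L3MBTL1 (50 nM) pre-complexed 30 min with biotinylated H3(1-15)K9me1 peptide (75 nM), then compounds added for 30 min at room temperature; AlphaScreen streptavidin donor/nickel chelate acceptor beads (10 ug/mL final) read after 30 min dark incubation.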
# G9a inh: qHTS Assay for Inhibitors of Histone Lysine Methyltransferase G9a; Histone-lysine N-methyltransferase EHMT2 (Homo sapiens), Q96KQ7; G9a H3K9 monomethylation, AlphaScreen, 2 h; Potency, µM (titrated, usually from 102 µM), actives largely listed as inhibitors; 8.8% of 350,000 active; further: nearly all actives have a fitted effect of over 75% in size
# Target sequence (Q96KQ7 913-1193 limits assumed): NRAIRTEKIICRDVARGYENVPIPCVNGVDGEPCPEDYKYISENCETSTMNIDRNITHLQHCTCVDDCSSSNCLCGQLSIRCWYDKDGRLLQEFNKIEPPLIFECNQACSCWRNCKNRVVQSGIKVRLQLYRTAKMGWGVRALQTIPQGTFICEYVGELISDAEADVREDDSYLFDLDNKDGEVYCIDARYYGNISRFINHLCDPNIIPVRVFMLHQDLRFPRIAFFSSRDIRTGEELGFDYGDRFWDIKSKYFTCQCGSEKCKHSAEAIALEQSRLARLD
#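 Compounds were preincubated with 20 nM G9a for 15 min, after which biotinylated H3K9 peptide (500 nM) and SAM (20 uM) started a 2 h room-temperature reaction. Monomethylated product was quantified by antibody-based AlphaScreen chemiluminescence.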
# JMJD2A Tudor inh: qHTS Assay for Inhibitors of JMJD2A-Tudor Domain | Lysine-specific demethylase 4A (Homo sapiens), O75164 | AID 504339, 2011 | AlphaScreen JMJD2A-Tudor / H3K4me3 peptide binding | Potency, µM (titrated, usually from 114 µM), hits mostly inhibitors | 4.4% of 390,000 active; further: nearly all actives have a fitted effect of over 50% in size
# HP1b binding inh: HTS for Inhibitors of HP1-beta Chromodomain Interactions with Methylated Histone Tails. AID 540317, 2011. AlphaScreen HP1-beta / biotin-H3K9me3 peptide binding. Chromobox protein homolog 1 (Homo sapiens), P83916. 0.56% of 390,000 active. Potency, µM (doses to about 114 µM), actives largely listed as inhibitors; further: nearly all actives have a fitted effect of over 70% in size
# Target sequence (P83916 whole entry, looked up): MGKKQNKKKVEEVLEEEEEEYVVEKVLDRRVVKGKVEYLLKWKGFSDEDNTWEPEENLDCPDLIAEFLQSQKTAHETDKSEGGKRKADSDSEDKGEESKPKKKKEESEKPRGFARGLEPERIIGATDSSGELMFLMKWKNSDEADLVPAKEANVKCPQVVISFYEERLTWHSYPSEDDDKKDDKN
#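 HP1-beta protein (50 nM final) preincubated 30 min at room temperature with biotinylated H3(1-18)K9me3 peptide (50 nM) in PBS pH 7.4, 0.01% Tween-20, then compound added for 30 min. AlphaScreen streptavidin donor/nickel chelate acceptor beads (10 ug/mL final), 30 min dark, luminescence read.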
# A number is an active result; i = inactive; ? = inconclusive; nt = no result given; [ ] = remark or other dose. The call rests on the fitted dose curve; in most records, active means well fitted inhibition curve with a large enough effect; inconclusive means small, poorly fitted or top-dose-only effect; inactive means no such curve, though single readings can be large or run the other way.
SMILES,BAZ2B block,L3MBTL1 inh,G9a inh,JMJD2A Tudor inh,HP1b binding inh
O=C(/C=C/c1ccccc1)C1=C(O)C(=O)N(CCO)C1c1ccccc1[N+](=O)[O-] (centres undefined),i,i,45µM,?,i
COc1ccc(Cc2nnc(SCC(=O)N3CCN(c4ccccc4)CC3)o2)cc1,i,i[11.4 µM],?,i,i
O=[N+]([O-])c1ccc(Nc2cccc(F)c2)nc1,i,i,50µM,i,i
COc1cccc(CNc2ccc(C(=O)O)cc2)c1OCc1ccccc1,i,i,nt,i,i
CN(C)C(=O)CN1C(=O)c2cccc3cccc1c23,i,i,nt,i,i
O=C(N/N=C/c1sc2ccccc2c1O)c1cccc2ccccc12,44.7µM,i,i,79.4µM,i
O=C(Oc1ccccc1C(=S)N1CCOCC1)c1ccc([N+](=O)[O-])cc1[N+](=O)[O-],?,nt,50µM,?,?
N#Cc1c(SCC(=O)Nc2cccc(C(F)(F)F)c2)sc2c(O)cc(=O)[nH]c12,?,nt,45µM,i,i
COc1ccc(Nc2cc(C(=O)NCCCN3CCN(c4ccccc4F)CC3)c3ccccc3n2)c(OC)c1,nt,nt,12.6µM,10µM,i
COc1ccc(-n2c(SCC(=O)N3CCCCC3)nc3ccccc3c2=O)cc1,i,nt,i,i,i
CCc1cc(CNC(=O)CC2C(=O)NCCN2Cc2cccc(OC)c2)on1 (centres undefined),i,i,56.2µM,i,i
NC(=O)CC(NC(=O)c1ccc(Br)cc1)c1ccc(NC2CCCCCCC2)c([N+](=O)[O-])c1 (centres undefined),?,i,79µM,?,i
C/C(=N\Nc1nc2ccccc2[nH]1)c1cc2ccccc2o1,?,i,45µM,45µM,?
C/C(=N/NS(=O)(=O)c1cc(C)ccc1C)c1ccncc1,i,nt,40µM,i,i
Cc1nn(C)c(C)c1S(=O)(=O)N(CC(=O)N1CCN(c2ccccc2)CC1)c1ccc(C(C)C)cc1,i,nt,i,i,i
CC(CNC(=O)c1cnn(-c2ccc(F)cc2)c1-n1cccc1)c1ccccc1 (centres undefined),i,nt,i,i,i
Cc1ccc(C)c(NC(=S)c2ccccn2)c1,20µM,?,?,79.4µM,6.31µM
O=C(/C=C\c1ccccc1OC(=O)c1ccccc1F)c1cc2ccccc2o1,i,i,45µM,i,i
CCCCSCCCNC(=O)c1c[nH]c2ccc(S(=O)(=O)Nc3cccc(OC)c3)cc2c1=O,i,nt,i,i,i
Cc1ccc2c(c1)C1C=CCC1C(C(=O)O)N2 (centres undefined),6.31µM,3.16µM,3.98µM,nt,nt
CCOC(=O)c1c(-c2ccc(C)cc2)csc1NC(=O)c1cc(-c2ccc(OC)cc2)on1,i,nt,i,i,i
Cc1ccc(-c2noc(CNC(=O)COc3cc(C)c(Br)c(C)c3)n2)cc1,i,nt,i,i,i
COc1cccc(COC(=O)c2ccc(-c3nnn(Cc4cccc(OC)c4)n3)cc2)c1,i,nt,i,i,i
O=C(O)c1ccc(/C=N/Nc2cccc(C(F)(F)F)c2)cc1,?,i,?,i,i
COc1cc2nc(=S)n3[nH]c(COc4ccccc4C)nc3c2cc1OC,i,i,i,i,i
SMILES,BAZ2B block,L3MBTL1 inh,G9a inh,JMJD2A Tudor inh,HP1b binding inh
NC(=O)CC(NC(=O)c1cccc(Br)c1)c1ccc(N2CCCCCC2)c([N+](=O)[O-])c1 (centres undefined),?,i,nt,?,i
O=C(c1ccccc1)N1CCN(c2ccc(NCc3ccc4c(c3)OCO4)cc2)CC1,35µM,?,5µM,50µM,45µM
Cc1ccc(C(C)C)c(OCC(=O)NCC2(N(C)C)CCCCC2)c1,?,nt,i,i,i
Cc1ccccc1C(c1c(C)n(C)n(-c2ccccc2)c1=O)c1c(C)n(C)n(-c2ccccc2)c1=O,i,nt,i,i,i
COc1ccc2c(c1)c(=O)oc1c(C)c(OCC(=O)N3CCc4ccccc4C3)ccc12,i,i,nt,i,i
CCCCNC(=O)c1ccccc1C(=O)NCCCC,i,i,i,14µM,?
Cc1ccn2c(=O)cc(COc3cccc(NC(=O)Nc4cccc(Cl)c4C)c3)nc2c1,i,nt,i,i,i
CCOC(=O)C(C)Sc1nc(N2CCOCC2)c2c(c1C#N)CC(C)(C)OC2 (centres undefined),nt,nt,nt,i,i
CCCCCc1c(O)c2ccccc2[nH]c1=O,i,i,i,i,i
CC1CCCN(C(=O)Cn2ncc3c([nH]c4ccccc43)c2=O)C1 (centres undefined),i,nt,i,i,i
